Laboratory results as given in PubChem BioAssay (Tox21).
Results filed as inconclusive are left out. Unmarked numbers belong to inactive results. The call rests on the fitted dose curve; in most records, active means well fitted activation curve with a large enough effect in the repeat runs; inconclusive means weak or mixed curves; inactive means flat fitted curve, though single readings scatter.

Assay: A CellTox Green Cytotoxicity Assay to monitor cytotoxicity in HepG2 cells - 40 hour (AID 1224879); further: nearly all actives have a fitted effect of over 40% in size
Conditions: CellTox Green fluorescence; series mostly up to 76.8 µM; cytotoxicity increase: at the top concentration
How it was run: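 Read-out is fluorescence of a cyanine dye excluded from live cells that stains DNA of dead HepG2 cells, with signal proportional to cytotoxicity. Plates were read at 0, 8, 16, 24, 32 and 40 h after compound addition.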
On the % scale 0 is the no-effect control and ±100 the full control effect.

Row | SMILES | cytotoxicity increase
1 | NC(=O)c1cn(Cc2c(F)cccc2F)nn1 | -10.7% [at 35.3 µM]
2 | Cc1[nH]c(=O)c(C#N)cc1-c1ccc2nccn2c1 | -1.51% [at 35.3 µM]
3 | FC1(F)C(F)(F)C(F)(F)C2(F)C(F)(F)C(F)(F)C(F)(F)C(F)(F)C2(F)C1(F)F (centres undefined) | -10.1% [at 35.3 µM]
4 | C=C1CC[C@H]2C[C@@H]1C2(C)C | 1.92%
5 | CN1C(=O)N(C)C(O)C1O (centres undefined) | -10.9%
6 | CCN(CC)CCOCCOC(=O)C1(c2ccccc2)CCCC1 | 21.5% [at 35.3 µM]
7 | CCC(C)C1CCCCC1=O (centres undefined) | -1.49%
8 | C=C[Si](OC(=C)C)(OC(=C)C)OC(=C)C | 15.9%
9 | CC(C)NC(=O)NC(C)C | -4.19%
